TDP1 cell CPT: DT40-hTDP1 cell growth loss with CPT | chicken DT40 Tdp1-/-;hTDP1 cells + 20 nM CPT, ATP luminescence, 48 h | Potency, µM (titrated, usually from 46.2 µM), usual class: inhibitors | actives 12% (n = 420,000); further: nearly all actives have a fitted effect of over 55% in size
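Chicken DT40 Tdp1-/- cells complemented with human TDP1, 400 cells/well, exposed to compounds plus 20 nM camptothecin for at least 48 h at 37 C; viability read as ATP content by CellTiter-Glo luminescence.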
HT1080NT lethal: kills 2HG-producing HT-1080-NT fibrosarcoma cells; actives 1.6% (n = 360,000); Potency, µM (highest dose often 46.1 µM), actives largely listed as cytotoxic; HT-1080-NT fibrosarcoma viability, CellTiter-Glo ATP luminescence, 48 h;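 further: NT is the 2HG producing partner of a matched IDH1 knockdown line; nearly all actives have a fitted effect of over 55% in size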
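Viability of the 2HG-overproducing fibrosarcoma line after 48 hours of compound exposure at 37 degrees C was determined by luminescence with CellTiter-Glo, and concentration-effect curves were then fitted and categorized.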
TGFb SMAD3 inh: TGF-b pathway inhibition; HepG2 CAGA-GFP TGF-b/SMAD3 reporter, GFP fluorescence, 18 h; TGF-beta stimulated, 500 pg/mL final; actives 1.2% (n = 410,000); AID 588855; Potency, µM (doses to about 46.1 µM), usual class: inhibitors; further: nearly all actives have a fitted effect of over 65% in size
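First, reporter cells (HEPG2 CAGA-GFP) rested 2 h at 37 degrees C. Next, compounds were pinned in and TGF-beta added to 500 pg/mL final. After 18 h, GFP was imaged per cell and summed per well.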
HepG2 tox: counter-screen for TGF-b inhibitors: cytotoxicity in HepG2 cells | HepG2 CAGA-GFP viability, ATP luminescence, 18 h | Potency, µM (highest dose often 46.1 µM), most hits filed as cytotoxic | actives 0.76% (n = 410,000) | AID 588856
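HepG2 CAGA-GFP cells (1000/well, DMEM with 1% FBS) received compound, then TGF-beta at 500 pg/mL final, and were incubated 18 hours at 37 degrees C. Viability was read by CellTiter-Glo luminescence. Media-only wells were set as complete cell-killing and DMSO as no toxicity.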
TDP1 cell noCPT: qHTS for Inhibitors of human tyrosyl-DNA phosphodiesterase 1 (TDP1): qHTS in cells in absence of CPT | DT40 Tdp1-/- hTDP1 cells, no CPT, ATP luminescence, 48 h | Potency, µM (highest dose often 46.2 µM), hits mostly inhibitors | actives 15% (n = 420,000); further: nearly all actives have a fitted effect of over 55% in size
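Chicken DT40 Tdp1-/- cells stably complemented with human TDP1 were seeded at 400 cells/well with DMSO in place of 20 nM camptothecin. After compound pinning, cells grew at least 48 hr at 37 °C; viability read by CellTiter-Glo luminescence.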
HT1080 IDH1KD tx: toxicity to HT-1080 IDH1 knockdown cells (counter line). HT-1080 IDH1 knockdown viability, ATP luminescence, 48 h. Potency, µM (highest dose often 46.1 µM), most hits filed as cytotoxic. actives 2% (n = 360,000)
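After a 2 h attachment period, IDH1KD HT-1080 cells took pin-transferred compound for 48 h at 37 °C; ATP-based luminescence after 10 min room-temperature reagent incubation reported viability.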
A number is an active result; - = inactive; ? = inconclusive; . = no result given; [ ] = another dose, or the depositor's remark. Shown are actives, neighbours in structure and some others; about 17% of the full set was active somewhere. The call rests on the fitted dose curve; in most records, active means well fitted curve in the direction sought with a large enough effect; inconclusive means small, poorly fitted or top-dose-only effect, or another doubt; inactive means no such curve, though single readings can be large; an effect the other way counts as inactive or inconclusive.

SMILES	TDP1 cell CPT	HT1080NT lethal	TGFb SMAD3 inh	HepG2 tox	TDP1 cell noCPT	HT1080 IDH1KD tx
Cc1cccc(CSc2ncc(Cl)c(C(=O)Nc3sc4c(c3C(N)=O)CCCC4)n2)c1	23µM	.	?	-	8.2µM	.
CC(O)(c1ccc(F)c(F)c1)c1nc(-c2ccncc2)cs1 (stereo unspecified)	21µM	-	?	-	13µM	?
CC(C)(C)n1nnnc1C(c1cc2ccccc2o1)N(CCC#N)Cc1ccccc1 (stereo unspecified)	?	-	.	.	?	-
CCc1ccc(-c2nc(CN3CCCC(C(=O)NCc4ccccc4Cl)C3)c(C)o2)cc1 (stereo unspecified)	6.5µM	.	?	-	4.6µM	.
CCCCn1c(SCC(=O)NCc2ccccc2)nc2ccc(N3CCOCC3)cc2c1=O	-	-	-	-	1.5µM	-
Cc1cc(C)n(-c2nc(Nc3ccccc3)nc(-n3nc(C)cc3C)n2)n1	-	-	-	-	-	-
Nc1ccccc1N=Cc1ccc(-c2cccc(Cl)c2)o1	21µM	-	?	-	23µM	?
Cc1[nH]n(-c2ccccc2)c(=O)c1C=Nc1cccc2cccnc12	0.65µM	-	?	-	0.92µM	?
COc1ccc(-n2c(=O)c(-c3cn(C)c4ccccc34)nc3cnc(N4CCOCC4)nc32)cc1	-	.	.	.	-	.
COc1ccc2nc(NC(=O)c3nc(S(=O)(=O)Cc4ccccc4F)ncc3Cl)sc2c1	0.92µM	.	?	-	1.5µM	.
O=C1NCCc2c1[nH]c1ccccc21	-	-	-	-	-	-
Cc1nc2cc(-c3ccccc3)nn2c(C)c1CCC(=O)NCc1cccc(Cl)c1	26µM	.	?	-	?	.
C=C1NN(Cc2ccccc2)C(=O)N1c1ccc(OC)cc1	-	.	-	-	-	.
COc1ccc(NS(=O)(=O)c2cc(N)ccc2N2CCCCC2)cc1	?	-	-	-	-	-
COc1ccc(C(CNC(=O)c2cccc(S(=O)(=O)Nc3ccccc3OC)c2)N2CCCC2)cc1 (stereo unspecified)	?	-	-	-	?	-
Nc1nc(SCC(=O)N2N=C(c3ccc(Cl)cc3)CC2c2ccco2)n[nH]1 (stereo unspecified)	?	-	-	-	-	-
Cc1ccc(CNC(=O)Cn2cc(C(=O)c3ccc(F)cc3)c(=O)c3ccc(C)nc32)cc1	?	.	-	-	?	.
COc1ccc(CNc2ncc(-c3ccc(Br)cc3)n2C)cc1OC	?	-	?	-	?	-
O=C(c1cc(COc2ccc(F)cc2Cl)on1)N1CCN(C2CCCC2)CC1	18µM	-	?	-	?	-
Cc1ccc(Cl)cc1N1CCN(C(=O)c2cc(S(=O)(=O)N3CCCCC3)cn2C)CC1	13µM	.	?	-	21µM	.
CCc1ccc(NC(=O)Cn2c(SC)nc3ccccc32)cc1	?	-	-	-	?	-
Cc1ccc(S(=O)(=O)Oc2ccc(/C=C3/N=C(c4ccccc4)OC3=O)cc2)cc1	?	-	?	-	?	-
NC(=O)c1c(NC(=O)c2ccc([N+](=O)[O-])o2)sc2c1CCCC2	?	?	?	-	?	?
COc1cc(CN2C(=O)C(NC(=O)c3ccco3)(C(F)(F)F)C3=C2CC(C)(C)CC3=O)cc(OC)c1 (stereo unspecified)	-	-	-	-	?	-
CCOC(=O)COn1c(=O)c(-c2ccc(C)cc2)[n+]([O-])c2ccccc21	-	-	-	-	-	-
SMILES	TDP1 cell CPT	HT1080NT lethal	TGFb SMAD3 inh	HepG2 tox	TDP1 cell noCPT	HT1080 IDH1KD tx
CCOc1ccc(-c2c(=O)n(OCc3nc4ccccc4[nH]3)c3ccccc3[n+]2[O-])cc1	?	-	-	-	23µM	-
CCOc1ccc(OCC)c(-c2c(=O)n(OCc3ccccc3C(=O)OC)c3ccccc3[n+]2[O-])c1	13µM	-	-	-	13µM	-
C=CCC1(CC=C)CCCN1C(=O)c1cc(COc2cccc(C(F)(F)F)c2)on1	15µM	-	?	-	15µM	-
O=C(Nc1ccccc1C(=O)NC(Cc1ccccc1)C(=O)NC1CCCCC1)c1ccccc1 (stereo unspecified)	?	-	-	-	25.9µM	-
CCOc1cccc2sc(N3CCN(C(=O)c4ccco4)CC3)nc12	14.6µM	.	-	-	16.4µM	.
Cc1cc(NC(=O)c2ccccc2F)on1	13µM	-	-	-	-	-
C[n+]1c(/C=C/c2ccnc3ccccc23)cc(/C=C/c2ccnc3ccccc23)c2ccccc21	5µM	.	?	-	2.5µM	.
Cc1ccc(NC(=O)CN(C)C(=O)CSc2nc3ccccc3o2)cc1	-	-	-	-	-	-
COc1ccc(N(C)S(=O)(=O)c2cccc(C(=O)Nc3nnc(C)s3)c2)cc1	-	-[9.24 µM]	-	-	?	-
O=C(CS(=O)(=O)c1ccc(F)cc1)Nc1nnc(-c2ccccc2Cl)o1	-	-	-	-	-	-
CCN(CC)CCNC(=S)Nc1ccc2nc(N3CCCC3)cc(C)c2c1	13µM	?	-	-	10µM	?
CC(C)(C)c1ccc(S(=O)(=O)Nc2ccc(C(O)(C(F)(F)F)C(F)(F)F)cc2)cc1	16.4µM	18.4µM	12.6µM	20µM	16.4µM	20.6µM
C/C(=N\NC(=O)c1cccs1)c1cccnc1	15µM	-	-	-	26µM	-
Cc1ccc(-n2c(-c3ccc(Cl)cc3)c[n+]3c2CCC3)cc1	3.3µM	?	-	-	3.3µM	?
O=c1c2ccccc2nc2n1CCN2Cc1ccc(Cl)cc1	18µM	?	?	-	?	-
Nc1c(C(=O)OCC2CCCO2)c2nc3ccccc3nc2n1C1CCCC1 (stereo unspecified)	?	-	?	-	12µM	-
Cc1ccc(Cc2nc3ccccc3[nH]2)cc1	-	-	-	-	?	-
C(=C\c1nc2ccccc2[nH]1)/c1ccccc1	15µM	18µM	-	10µM	16µM	18µM
CC(C)(C)c1cc(C(=O)CCN2CCOCC2)cc(C(C)(C)C)c1O	4.6µM	?	?	-	7.3µM	?
CC(C)c1csc(CN2CCC(N3CCC(C(=O)N4CCOCC4)CC3)CC2)n1	-	-	-	-	?	-
Cn1c2c(c(=O)n(C)c1=O)C(C(F)(F)F)(C(F)(F)F)N=C(c1ccccc1Cl)N2	23µM	-	-	-	?	-
CCn1c(-c2cccn(Cc3ccccc3)c2=O)n[nH]c1=S	-	-	-	-	-	-

Screens from PubChem BioAssay.
